The assay concerns NanoLuc luciferase (engineered Oplophorus gracilirostris luciferase). The assay can be described thus: Confirmatory Nanoluciferase (NLuc) qHTS assay for identification of artifact compounds. The text has this: PI: Alexander Tropsha Ph.D. UNC Eshelman School of Pharmacy University of North Carolina, Chapel Hill, North Carolina Hits from high-throughput screening (HTS) of chemical libraries are often false positives due to their interference with the assay detection technology. In response to this problem, we generated the largest publicly available library of chemical liabilities and developed a free webtool to predict HTS artifacts, both of which are described herein. More specifically, we generated, curated, and integrated HTS datasets for thiol reactivity, redox activity, and luciferase (firefly and nano) activity. Using these curated datasets, we developed and validated several Quantitative Structure-Interference Relationship (QSIR) models to predict nuisance behavior. […] These models were employed for virtual profiling of the National Center for Advancing Translational Science's (NCATS) in-house library, and 256 compounds for each assay were selected for the experimental validation of nuisance behavior. The BA for these external predictions ranged from 58 to 78% for compounds within the applicability domains of the models. […] The models developed in this study, along with aggregation models previously developed by our group (SCAM Detective) were implemented in "Liability Predictor," an online tool which may be used as part of chemical library design or for triaging HTS hits. Both the models and the curated datasets are publicly available at https://liability.mml.unc.edu/.
PROTOCOL TABLE SEQUENCE No. (e.g., 1, 2, 3, etc.); PARAMETER (e.g., Cells, Incubation, Reagent, etc.); VALUE; DESCRIPTION. 1; Reagent; 2 uL; Nanoluciferase media. 2; Compounds and control; 16 nL; Kalypsis pin tool (Wako USA) equipped with a 1536-well pin head. 3; Incubation; 15 min. 4; Reagent; 2 uL; Luciferase enzyme. 5; Incubation; 5 min. 6; Detection; Luminescence, ViewLux microplate reader. NOTES (numbers refer to Sequence numbers above) 1. Medium was collected from the culture flasks of NLuc-expressing S16 cells (80% confluent) prior to cell plating, filtered through a 0.22um filter, and frozen at -20C prior to use. Media was diluted (1:55) and 2 uL was dispensed into all wells of a 1536-well assay plate (solid-bottom white plate; Greiner Bio One, Monroe, NC). 2. A Wako Pin-tool (Wako Automation, Richmond, VA) was used to transfer 16 nL of compounds (consisting of 7-plates in qHTS format, final concentration range 18.3 nM to 114 uM) or control Cilnidipine (final concentration range 623 nM to 80 uM). 3. 15 min. incubation at room temperature protected from light. 4. 2 uL of NLuc substrate (1:100 in Nano-Glo luciferase buffer; Nano-Glo luminescence assay, Promega, Madison, WI) was dispensed for a final assay volume of 4 uL. 5. Plates were centrifuged (121xg, 15 seconds) and incubated for 5 minutes. 6. Samples were read for luminescence on a ViewLux CCD imager (PerkinElmer). Data were normalized to no-enzyme (0% activity) and no-inhibitor (DMSO; 100%) controls and the resulting percent inhibition data were fitted to a 4-parameter Hill equation using NCATS in-house software.
In general terms: qHTS replaces the single test concentration by a dilution series.

Molecules are shown by their SMILES. Results filed as inconclusive are left out. Entries that show only a call come without a potency. Active and inactive are the calls of the source. Calls come from the whole dose curve; as a rule, active = well fitted curve in the direction sought with a large enough effect; inconclusive = small, poorly fitted or top-dose-only effect, or another doubt; inactive = no such curve, though single readings can be large or run the other way.
Potency is the fitted concentration of half-maximal effect.

Turning to `CC(C)(O)[C@@H]1[C@H]2OC(=O)[C@@H]1[C@]1(O)C[C@H]3O[C@]34C(=O)O[C@H]2[C@]14C`, the Potency entry was “inactive”.

With `COc1cccc2c1C(=O)c1c(O)c3c(c(O)c1C2=O)CC(O)(C(C)=O)CC3OC1CC(NCc2ccc(CNC3CC(OC4CC(O)(C(C)=O)Cc5c(O)c6c(c(O)c54)C(=O)c4c(OC)cccc4C6=O)OC(C)C3O)cc2)C(O)C(C)O1` (centres undefined), the Potency was 15.4 µM (active).

`O=P1(N(CCCl)CCCl)NC(OO)CCO1` (centres undefined): the Potency result was “inactive”.

For the molecule `CC(=O)O[C@H]1C2[C@@H](OC(=O)Cc3ccccc3)[C@@H](C)C[C@]2(OC(C)=O)C(=O)/C(C)=C/[C@@H]2[C@H](CC[C@@]13CO3)C2(C)C` (some centres undefined), the Potency entry was “inactive”.

For `CC1=C[C@H]2[C@]3(O)C(C=C(CO)C[C@]2(O)C1=O)[C@@H]1C(C)(C)[C@]1(O)[C@H](O)[C@H]3C` (some centres undefined), the Potency result was “inactive”.

With `C[C@H]1CC[C@@H]2[C@@H](C)[C@H]3C(CC4C5CC=C6CC(O[C@@H]7O[C@H](CO)C(O[C@@H]8O[C@@H](C)[C@H](O)[C@@H](O)[C@H]8O)[C@H](O)[C@H]7O[C@@H]7O[C@@H](C)[C@H](O)[C@@H](O)[C@H]7O)CC[C@]6(C)C5CC[C@@]43C)N2C1` (some centres undefined), the Potency result is “inactive”.

For `COc1cc(=O)n2c(c1C(=O)N(C)Cc1nonc1C)CCN(C(=O)C1C(C)(C)C1(C)C)CC2`, the Potency entry was “inactive”.

For `C[C@@H]1C[C@@H]2[C@H]([C@H]3C=C(COC(=O)c4ccccc4)[C@@H](O)[C@]4(O)[C@@H](O)C(OC(=O)c5ccccc5)=C[C@@]14C3=O)C2(C)C`, the Potency entry was “inactive”.

On to `CC(=O)O[C@H]1[C@H]2[C@@H](OC(=O)Cc3ccccc3)[C@@H](C)C[C@]2(OC(C)=O)C(=O)/C(C)=C/[C@@H]2[C@H](CC[C@@]13CO3)C2(C)C`, for which the Potency entry is “inactive”.
